# Results reported in PubChem BioAssay AID1259343 (VanderVen Lab, College of Veterinary Medicine, Cornell …, 2017).
# The campaign covered roughly 6,200 compounds. About 2,900 (47%) were called active. So high a share suggests a set chosen from earlier hits. The list shows a part of the results. Unmarked numbers belong to inactive results. Rule as the data show it: active = inhibition above about 50%; inactive = the rest.
# Assay: Mycobacterium tuberculosis growth inhibition, primary screen (AID 1259343)
# Conditions: inhibition: at 10 µM, active compounds read high; outcome: 10 uM
row,Compound,inhibition
1,Clc1ccccc1-c1nc2c(NCCc3ccccc3)nccc2[nH]1,60.4% (active)
2,COC(=O)C(Nc1ccc(OC)cc1)(c1cc(OC)c(O)c(OC)c1)C(F)(F)F (configuration not stated),84% (active)
3,O=C(Nc1cccc2ncccc12)C1CC2CCCC(C1)C2=O (configuration not stated),-15.1%
4,CC(C)Cc1ccc(-c2csc(NC(=O)C3COCCO3)n2)cc1 (configuration not stated),90.5% (active)
5,CCCc1cc(=O)[nH]c(-n2nc(C)cc2C)n1,6.1%
6,CCc1ccc(OCCn2c(CO)nc3ccccc32)cc1,34.1%
7,CCN(CC)C(=O)COC(=O)c1cc(-c2cc(C)sc2C)nc2onc(C)c12,-34.1%
8,O=c1cnnc(SCc2ccc(C(F)(F)F)cc2)[nH]1,84.2% (active)
9,CCCCCCNC(N)=S,72.8% (active)
10,O=S(=O)(Nc1ccc(F)cc1)c1cc(Br)ccc1Br,33.5%
11,CCc1ccc(C(=O)Nc2ncc(C)s2)s1,62.1% (active)
12,O=C(Cc1ccccc1Cl)NCc1cc(F)cc(F)c1,24%
13,N#CC(=Cc1ccccc1I)c1nc(-c2ccccc2)cs1,10.6%
14,Cc1cc(=O)[nH]c(-n2nc(-c3cccs3)cc2NC(=O)c2c(F)cccc2Cl)n1,99.6% (active)
15,CC(C)c1ccc(C=c2sc(=CC(=O)C(C)(C)C)[nH]c2=O)cc1,92.9% (active)
16,Oc1c(C(c2ccc(Br)cc2)N2CCCC2)cc(Cl)c2cccnc12 (configuration not stated),10.6%
17,O=C(NCCc1ccc(F)cc1)c1ccc(-c2cccc(Cl)c2)s1,28.2%
18,O=C(NCCC12CC3CC(CC(C3)C1)C2)C12CC3CC(CC(C3)C1)C2,-25.6%
19,Cc1cccc(Cn2nc(-c3ccc(F)cc3)c3sc(C)nc3c2=O)c1,94% (active)
20,O=C(Nc1ccc([N+](=O)[O-])cc1)c1ccc(Br)s1,91.6% (active)
21,COc1ccc(NC(=S)Nc2ccc3cn[nH]c3c2)cc1,68.9% (active)
22,O=C1CCCC2=C1C(c1ccncc1)NC(=O)N2Cc1ccccc1 (configuration not stated),85.2% (active)
23,C=CC[C@@H]1CC=C[C@@H](C)N1C(=O)c1cc(COc2ccc3sc(C)nc3c2)on1,-45.8%

row,Compound,inhibition
1,Nc1nc(-c2ccccc2Cl)co1,12%
2,O=S(=O)(NCc1ncc(-c2ccccc2)o1)N1CCCCCC1,58.4% (active)
3,O=C(NCCOc1ccccc1F)C12CC3CC(CC(C3)C1)C2,31.1%
4,CCN(CCS(=O)(=O)c1cc(Cl)ccc1Cl)CC(=O)NC(C)C,-1.76%
5,Nc1ccc(-n2cnc3ccccc32)cc1,90.2% (active)
6,COC(=O)N1CCc2onc(-c3ccc(-c4ccccc4)cc3)c2C1,25.7%
7,Cc1ccc(CNC(=O)c2ccc(Br)o2)cc1F,16.3%
8,c1ccc(-c2nc3c(NC4CCCCC4)nccc3[nH]2)cc1,76.1% (active)
9,Cc1cc(Cc2c(O)nc(N)[nH]c2=O)ccc1OC(C)C,36.4%
10,CNC(=O)COc1ccc(-c2ccccc2Cl)cc1,72.2% (active)
11,COc1ccc(Cn2c(C3CCCCC3)nc3oc4ccccc4c(=O)c3c2=O)cc1,-20.8%
12,Cc1ccc(Cc2nnc(SCC(=O)Nc3ccc(OC(F)F)cc3)[nH]c2=O)cc1,44.2%
13,O=[N+]([O-])C1=C(Nc2ccc(-c3ccccc3)cc2)CS(=O)(=O)C1,95.9% (active)
14,CCc1cccc(N2CCC(NC(=O)Nc3nccs3)CC2)c1,51.4% (active)
15,CCn1c(SCC(=O)c2cc(C)ccc2C)nnc1-c1ccco1,52.6% (active)
16,O=[N+]([O-])c1ccc(Cl)c(S(=O)(=O)Nc2ccc(F)cc2Cl)c1,78.2% (active)
17,Nc1nc2ccc(Oc3ccc4nc(N)sc4c3)cc2s1,21%
18,Cc1ccc(Cn2ncc3c(N4CCN(CCOc5ccc(C)cc5)CC4)ncnc32)cc1,24.2%
19,CC1(C(=O)Nc2nc(-c3ccccc3Cl)cs2)Cc2ccccc2C(=O)O1 (configuration not stated),37.1%
20,CCOC(=O)CNC(=O)CSc1ncnc2c1nnn2-c1ccc(OC)cc1,-7.53%
21,Cc1ccccc1-c1ncc(CN2CCCC2c2nonc2C)s1 (configuration not stated),27.5%
22,O=C(NCC1CCCO1)c1ccc(Br)o1 (configuration not stated),83.8% (active)
23,O=C(NCCc1ccc(F)cc1)C1Cc2ccccc2O1 (configuration not stated),70.3% (active)

row,Compound,inhibition
1,Cc1cc(C(=O)O)n2nc(-c3ccc(Cl)cc3)cc2n1,76.7% (active)
2,Cc1csc(C(C)NCc2ccc(OCC(C)C)cc2)n1 (configuration not stated),51.6% (active)
3,CCC1CCCCN1C(=O)c1ccc(-c2ccc(F)cc2)s1 (configuration not stated),94.5% (active)
4,Cc1ccc2c(c1)CCCN2C(=O)/C=C/c1ccco1,44.5%
5,Nc1ccc2c(c1)C(=O)NCC2,61.7% (active)
6,CC(C(=O)NCc1ccccc1Cl)n1nnc(-c2ccco2)n1 (configuration not stated),56.3% (active)
7,CC(=O)Oc1ccc(N2C(=O)c3cccc4c([N+](=O)[O-])ccc(c34)C2=O)cc1,36.4%
8,O=c1oc2c(-c3ccc(Br)cc3)cc(O)cc2s1,48.6%
9,Cc1ccc(OCCN(C)C(=O)CCc2nnc(CCc3c[nH]c4ccccc34)o2)cc1,44.4%
10,Cc1oc(-c2ccc(C(F)(F)F)cc2)nc1CN(C)CC1COc2ccccc2O1 (configuration not stated),53.7% (active)
11,CC(C)Cn1c(-c2ccco2)nc2c(c(=O)c3ccccc3n2C)c1=O,-27.4%
12,Clc1ccc(Cl)c(SCCc2ccccn2)c1,73.3% (active)
13,CN(C(=O)/C=C/c1ccc([N+](=O)[O-])s1)c1ccccc1,6.56%
14,CCc1cc(OCc2ccc(C(N)=O)cc2)ccc1Cl,-54%
15,NC(CCc1ccccc1)c1csc(Nc2nncc3ccccc23)n1 (configuration not stated),81% (active)
16,CC(C)n1c(=O)[nH]c2ccccc21,19.6%
17,Nc1nc(-c2ccc3c(c2)OCO3)cs1,-28.1%
18,CCc1ccc(/C=C/c2nc3ccccc3[nH]c2=O)cc1,26.4%
19,CCc1nnsc1C(=O)Nc1cc(F)c(N2CCCC2)c(F)c1,37.1%
20,COc1ccc(CNC(=O)Nc2ncc([N+](=O)[O-])s2)cc1,11.6%
21,O=[N+]([O-])c1ccc(NN=C2CC3CC=CC23)c([N+](=O)[O-])c1 (configuration not stated),92% (active)
